Compound activity (PubChem)
This is a sample that favours compounds with a hit; in the whole collection about 8% have one here.
KB-V1 MDR tox: KB-V1 MDR subline cytotoxicity | KB-V1 MDR cells viability, CellTiter-Glo, 72 h | Potency, µM (series often up to 46.1 µM), most hits filed as cytotoxic | actives 3.4% (n = 400,000) | AID 1347076; note: nearly all actives have a fitted effect of over 60% in size
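Readout: CellTiter-Glo luminescence, 10 min after addition. Cells: KB-V1 MDR subline, 72 h at 37 degrees C with compound. Analysis: corrected, normalized data fitted to concentration-effect curves.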
HT1080NT lethal: kills 2HG-producing HT-1080-NT fibrosarcoma cells. HT-1080-NT fibrosarcoma viability, CellTiter-Glo ATP luminescence, 48 h. Potency, µM (top dose mostly 46.1 µM), actives largely listed as cytotoxic. actives 1.6% (n = 360,000);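 note: NT is the 2HG producing partner of a matched IDH1 knockdown line; nearly all actives have a fitted effect of over 55% in size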
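HT-1080-NT fibrosarcoma cells (2HG-overproducing), 750 cells/well in RPMI with 5% FBS, dosed after 2 h and incubated 48 h at 37C. CellTiter-Glo luminescence normalized to DMSO and no-cell wells; concentration-response curves fitted and classed.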
SW480 rereplic: induces DNA re-replication in SW480 colon adenocarcinoma cells; AID 624297; actives 1.8% (n = 340,000); Potency, µM (doses to about 46.1 µM), hits mostly activators; SW480 DNA re-replication, Hoechst DNA content imaging, 48 h; note: nearly all actives have a fitted effect of over 55% in size
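Hoechst fluorescence of nuclei (405 nm excitation, 500-530 nm emission) measured by plate-scanning imager after 48 hr compound exposure at 37 C; re-replication scored as increased number of nuclei with elevated intensity.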
KB-3-1 tox: KB-3-1 parental cell cytotoxicity; KB-3-1 viability, CellTiter-Glo ATP luminescence, 72 h; Potency, µM (series often up to 46.1 µM), most hits filed as cytotoxic; actives 1.4% (n = 400,000); note: nearly all actives have a fitted effect of over 60% in size
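Parental KB-3-1 viability, qHTS format: 72 h compound exposure, 37 °C; CellTiter-Glo; media-only wells and DMSO plates as controls; concentration-effect fits on corrected data.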
HT1080 IDH1KD tx: kills HT-1080 cells with IDH1 knockdown; HT-1080 IDH1 knockdown viability, ATP luminescence, 48 h; Potency, µM (titrated, usually from 46.1 µM), usual class: cytotoxic; actives 2% (n = 360,000); AID 686971
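% activity derives from luminescence (CellTiter-Glo), normalised to DMSO and no-cell wells. HT-1080-IDH1KD cells, 750/well, had 48 h compound exposure at 37 °C.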
MCF10A rerep: inducers of DNA re-replication in MCF 10A breast cells; MCF 10A DNA re-replication, Hoechst nuclear intensity, 48 h; Potency, µM (doses to about 46.1 µM), most hits filed as activators; actives 2.9% (n = 350,000); note: nearly all actives have a fitted effect of over 50% in size
Hits are given with their value; i = inactive; ? = inconclusive; nt = not tested or not shown; ! = not confirmed by another sample; [ ] = another dose, or the depositor's remark. Calls come from the whole dose curve; as a rule, active = well fitted curve in the direction sought with a large enough effect; inconclusive = small, poorly fitted or top-dose-only effect, or another doubt; inactive = no such curve, though single readings can be large; an effect the other way counts as inactive or inconclusive.

SMILES	KB-V1 MDR tox	HT1080NT lethal	SW480 rereplic	KB-3-1 tox	HT1080 IDH1KD tx	MCF10A rerep
CCOC(=O)Cc1c(C)nc2c(-c3ccccc3)cnn2c1C	i	i	?	i	i	1.3µM
COc1ccc(C2SCCN2C(=S)Nc2ccc(Cl)cc2)cc1 (configuration not stated)	23µM	i	i	?	i	i
COc1ccc(OCC(O)Cn2c(=N)n(CCN3CCCCC3)c3ccccc32)cc1 (configuration not stated)	i	18µM	?	?	?	26µM
CC(C)(C)c1ccc(Oc2ccc(NC(=O)c3cccs3)cn2)cc1	?	14.6µM	i	?	11.6µM	?
Cc1ccc(-c2nnc(SCC(=O)NNC(=O)COc3ccccc3C)n2C)cc1	i	i	i	i	i	i
COc1cccc(Cn2c(-c3nonc3N)nc3ccccc32)c1	12µM	2.6µM	4.6µM	2.9µM	2.1µM	2.6µM
CC(C)C(=O)NC(=S)Nc1ccc(S(=O)(=O)N2CCCC2)cc1	15µM	i	i	i	i	?
Cc1ccc(C(=O)NC2CCCc3ccccc32)cc1[N+](=O)[O-] (configuration not stated)	?	?	?	i	13µM	?
C=CCn1c(NC(=O)c2ccc(Br)o2)c(S(=O)(=O)c2ccccc2)c2nc3ccccc3nc21	?	i	i	i	i	11.6µM
COP(=O)(OC)c1nc(-c2cccc3ccccc23)oc1NCc1ccccc1	11.6µM	i	13µM	?	i	18.4µM
Cc1ccc(-c2noc(CCC(=O)NCC3CCCO3)n2)cc1 (configuration not stated)	21µM	i	i	i	i	i
O=C(/C=C/c1ccccc1)NC(=O)c1ccccc1O	i	i	i	i	i	i
COCCNc1oc(/C=C/c2cccs2)nc1S(=O)(=O)c1ccccc1	?	i	nt	i	i	nt
C=CCNC(=O)c1ccc2c3n(nc2c1)-c1ccccc1CO3	i	?	i[9.22 µM]	i	?	i
COCCn1c(C)cc(C(=O)COC(=O)c2ccccc2Br)c1C	i	i	i	i	i	i
O=C(C(=O)c1cc(Br)ccc1O)c1cc(Br)ccc1O	?	3.7µM	?	23µM	2.9µM	2.6µM
CCN1C(Nc2ccccc2)=NC[C@@H]1Cc1ccccc1	?	i	i	i	i	i
O=c1cc(-c2ccccc2)[nH]c2ccccc12	?	?	?	0.65µM	2.3µM	1.3µM
CCOC(=O)/C(=N\Nc1ccccc1[N+](=O)[O-])c1csc(N)n1	i	i	i	i	i	i
O=C(NCCCN1CCCC1)c1cc(Sc2ccc(F)cc2)nc2ccccc12	?	21µM	?	i	26µM	?
CCCCn1c(CNC(=O)c2ccc(OC)cc2)nnc1SCC(=O)Nc1ccc(OC)cc1	i	nt	nt	i	nt	nt
CC(=O)OCCCNc1cc(Sc2nc3ccccc3s2)c2nonc2c1[N+](=O)[O-]	i	i	i	i	i	?
COc1cc2ccccc2cc1C(=O)N/N=C/c1cccnc1	?	i	i	16µM	?	i
CCOc1ccccc1CNC(=O)CN1C(=O)c2cccnc2Oc2ccc(Cl)cc21	i	nt	nt	i	nt	nt
O=C(CCCCCN1C(=O)c2cccc3cccc(c23)C1=O)NC1CCS(=O)(=O)C1 (configuration not stated)	i	i	18µM	i	i	i
SMILES	KB-V1 MDR tox	HT1080NT lethal	SW480 rereplic	KB-3-1 tox	HT1080 IDH1KD tx	MCF10A rerep
C=C(C)Cn1c(-c2ccccc2)nc2ccccc21	?	i	i	i	i	i
CCCOc1ccc(C(=O)NNC(=S)NC(=O)CC)cc1	?	?	?	13µM	10µM	16.4µM
C=CCOC(=O)C1=C[C@H](c2csc3ccccc23)C[C@H](OCc2ccc(CO)cc2)O1	i	i	i	i	i	?
O=C(c1ccc(S(=O)(=O)c2cccc(Cl)c2)c([N+](=O)[O-])c1)N1CCN(c2ccccn2)CC1	?	9.2µM	i	?	21µM	?
CCNc1nc(N2CCCC2)nc(N2CCCC2)n1	i	i	i	i	i	i
COc1ccccc1-c1nnc(SCC(=O)O)n1-c1ccccc1	i	i	i	i	i	i
CCOc1ccc(N=Nc2c(=O)[nH]n3c(=O)cc(C)[nH]c23)cc1	?	?	i	23µM	?	i
COc1ccc(C(=O)Nc2ccccc2C(=O)Nc2cc(C)ccn2)cc1	?	?	i	?	?	?
CCOc1ccc(N(CC)C(=O)CCc2nc(-c3ccccc3F)no2)cc1	i	nt	nt	i	nt	nt
C=CCn1c(SCC(=O)Nc2c(C)n(C)n(-c3ccccc3)c2=O)nc2sc(C)c(-c3ccccc3)c2c1=O	i	i	i	i	i	i
BrC(=C\c1ccccc1)/C=N/N1CCN(c2ccccn2)CC1	?	i	?	i	i	21µM
Clc1ccc(C[n+]2cc(-c3ccccc3)n3c2CCCCC3)c(Cl)c1	?	15µM	i	2.1µM	16µM	i
CC(C)(C)c1ccc(/C=N/Nc2ccc(C(=O)O)cc2)cc1	i	i	i	i	i	?
COc1ccc(CCNC(=O)CCc2ccc(S(=O)(=O)NC(C)C)cc2)cc1OC	i	i	i	i	i	i
CCn1cc(C2=NC(c3ccccc3)CO2)c2ccccc21 (configuration not stated)	?	i	i	8.2µM	i	?
CCC(=O)Nc1ccc(C(=O)COC(=O)CCN2C(=O)C3CC=CCC3C2=O)cc1 (configuration not stated)	i	i	i	i	i	i
Cc1ccccc1-n1c(SCC(=O)N2CCCCC2)nc(O)cc1=O	nt	i	i	nt	i	i
CCc1nc(C)c(C(=O)N2CCCC(C(=O)Nc3cccc(-c4cccc(C)c4)c3)C2)o1 (configuration not stated)	?	i	?	i	i	i
COc1cc(-c2noc(C)c2/C=C/c2ccc(OC(C)=O)cc2)cc(OC)c1OC	1.3µM!	0.37µM	?	0.73µM	0.52µM	?
Cc1cc(F)ccc1S(=O)(=O)N1CCCOC1CNC(=O)C(=O)NCCc1c[nH]c2ccccc12 (configuration not stated)	3.3µM	i	i	?	i	?
O=C1C=C(N2CCCCC2)c2ccccc2C1=O	10µM	6.5µM	3.3µM	12µM	5.8µM	?
O=c1[nH]c(=O)n(Cc2ccccc2)c2nc(-c3ccc(Oc4ccc(F)cc4)c([N+](=O)[O-])c3)n(CCO)c12	?	21µM	i	?	?	?
Clc1ccc(-c2c[n+](Cc3cccc(Cl)c3)c3n2CCC3)cc1	i	i	i	6.5µM	?	i
Cc1ccc2c(c1)nnn2C1CCN(S(=O)(=O)c2ccc(C(=O)N(C)C)cc2)CC1	9.2µM	i	i	?	i	i
CC(=O)Nc1ccc(NC(=O)c2nc(S(=O)(=O)Cc3ccccc3)ncc2Cl)cc1	i	i	i	i	i	?
